CSC inhib – cancer stem cell viability inhibitors, primary screen, luminescence. inhibition, % at 7.5 µM. 1.1% of 300,000 active. cancer stem cell-like cells viability; in the data active = inhibition above about 75%; tested in HMLE shEcad cells
Mdm2-MdmX inh – inhibitors of human Mdm2-MdmX association, primary screen, cell-based, luminescence, split luciferase, SaOS-2, uHTS; inhibition, % at 8 µM; 3% of 330,000 active; SaOS-2 split-luciferase Mdm2/MdmX complementation;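 active = inhibition of at least 50% at 8 µM in the primary screen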
Target sequence (O15151 whole entry, looked up): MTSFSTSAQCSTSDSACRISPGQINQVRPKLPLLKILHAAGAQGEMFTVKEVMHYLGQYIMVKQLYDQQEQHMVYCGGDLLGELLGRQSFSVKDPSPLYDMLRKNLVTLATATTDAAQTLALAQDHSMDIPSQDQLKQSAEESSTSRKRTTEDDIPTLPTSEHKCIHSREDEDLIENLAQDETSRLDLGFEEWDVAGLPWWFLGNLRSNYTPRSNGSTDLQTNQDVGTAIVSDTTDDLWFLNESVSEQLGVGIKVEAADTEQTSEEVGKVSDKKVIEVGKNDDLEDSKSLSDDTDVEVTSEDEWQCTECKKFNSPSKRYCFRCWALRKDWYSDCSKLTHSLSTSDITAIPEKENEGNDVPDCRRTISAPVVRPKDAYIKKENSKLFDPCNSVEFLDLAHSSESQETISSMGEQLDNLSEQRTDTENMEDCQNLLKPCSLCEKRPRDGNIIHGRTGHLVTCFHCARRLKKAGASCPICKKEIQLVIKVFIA
Target sequence (Q00987 whole entry, looked up): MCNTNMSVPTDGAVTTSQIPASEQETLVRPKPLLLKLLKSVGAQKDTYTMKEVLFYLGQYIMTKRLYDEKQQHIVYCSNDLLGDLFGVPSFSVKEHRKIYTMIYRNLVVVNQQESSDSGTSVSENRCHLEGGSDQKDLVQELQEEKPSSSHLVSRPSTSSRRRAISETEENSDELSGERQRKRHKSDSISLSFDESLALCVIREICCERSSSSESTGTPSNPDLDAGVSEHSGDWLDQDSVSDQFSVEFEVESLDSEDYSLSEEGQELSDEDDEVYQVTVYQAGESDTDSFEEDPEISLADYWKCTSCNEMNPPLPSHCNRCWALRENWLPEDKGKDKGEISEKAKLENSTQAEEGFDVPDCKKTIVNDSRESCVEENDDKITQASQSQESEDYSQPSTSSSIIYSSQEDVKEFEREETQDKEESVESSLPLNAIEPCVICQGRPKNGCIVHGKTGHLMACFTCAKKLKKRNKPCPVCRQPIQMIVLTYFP
Beta cell apopt – inhibitors of cytokine-induced beta cell apoptosis, primary screen, luminescence | INS-1E cytokine-induced death, ATP luminescence, 48 h; percent of positive-control rescue, neutral wells zero | AID 435005, 2010 | protection from apoptosis, % (test concentration not listed) | 0.8% of 300,000 active;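 active = Every replicate reaches about 75%, or at least half do and their mean reaches it too, limit read from the data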;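 also: 0% = cytokine-treated negative control wells and 100% = positive control rescue; higher means more ATP so stronger rescue from cytokine killing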
MPTP inh – mitochondrial permeability transition pore inhibitors, primary screen, biochemical, isolated mouse mitochondria, absorbance; Ca2+ swelling absorbance, 30 min; inhibition, % at 10 µM; 1.4% of 360,000 active;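 active = inhibition of 50% or more, scaled per plate between neutral and stimulator controls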;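 also: 0% = DMSO wells given calcium and 100% = 1 mM EGTA wells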
Calb FLC – C. albicans growth inhibition with fluconazole, primary screen, CaCi-2 strain, Alamar Blue fluorescence; C. albicans CaCi-2 (fluconazole-resistant clinical isolate) + fluconazole, 48 h; growth inhibition, % (concentration not given with the values); 0.57% of 300,000 active; AID 1979, 2009;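 active = growth inhibition above about 58% in most replicates, limit read from the data, passing the limit was not always enough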;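 also: all wells also contain fluconazole at 8 µg/ml as a sub-toxic cotreatment; 0% = median of DMSO wells and 100% = median of geldanamycin control wells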
Mdm2 MdmX conf – Mdm2-MdmX complex disruptors, retested hits, confirmation, luminescence, single concentration; Mdm2-MdmX binding, luminescent assay; 55% of 10,000 active; shares compounds with Mdm2-MdmX inh; inhibition, % at 8 µM; in the data active = inhibition above about 40%
Full FLuc ctr – full-length luciferase signal inhibition, confirmation, counter-screen for Mdm2/MdmX interaction inhibitor project, cell-based, single concentration, SaOS-2; 77% of 6,200 active; shares compounds with Mdm2-MdmX inh; SaOS-2 full-length luciferase counterscreen, luminescence; inhibition, % at 8 µM;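 active = mean inhibition at 8 µM reaching about 37%, which flags the compound as non-specific, limit read from the data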;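 also: p53-null SaOS-2 cells with luciferase driven by a doxycycline-inducible promoter; compound on cells about two nights before reading with doxycycline added after day one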
* = called active by the depositor; ? = inconclusive; nt = not tested or not shown. Only some compounds are listed: those with a hit (about 4.8% of all), similar ones and a draw of the others.

SMILES	CSC inhib	Mdm2-MdmX inh	Beta cell apopt	MPTP inh	Calb FLC	Mdm2 MdmX conf	Full FLuc ctr
COc1cccc(C2CC(=O)Nc3cc4c(cc32)CCC4)c1 (configuration not stated)	13.8	45.9	25.8	-3.3	-22.5	nt	nt
COc1cccc(/C=N/NC(=O)c2[nH]nc3c2CCc2ccccc2-3)c1	37.1	56.0*	38.6	16.3	-6.5	60.6*	43.9*
COc1cccc(-c2cc(C(F)(F)F)n3ncc(C(=O)N4CCc5ccccc5C4)c3n2)c1	10.6	16.7	0.2	-1.9	0.2	nt	nt
O=C(CCS(=O)(=O)c1ccc(F)cc1)Nc1nc(-c2ccccn2)cs1	-8.6	68.6*	1.7	0.1	44.8	43.4*	38.5*
Cc1cc(C(=O)COC(=O)C2COc3ccccc3O2)c(C)n1CC1CCCO1 (configuration not stated)	5.7	-16.9	0.0	-1.4	10.8	nt	nt
CCOC(=O)Cc1csc(NC(=O)c2ccc(Br)cc2)n1	-5.1	27.5	nt	0.8	-1.8	nt	nt
CCCCN(C)C(=O)c1sc(=O)n(Cc2ccccc2C#N)c1C	nt	nt	nt	-2.0	nt	nt	nt
COc1ccc(C2C(O)C(c3c[nH]c4ccccc34)=NN2C(=O)CCl)cc1 (configuration not stated)	109.1*	98.2*	128.8*	-0.1	3.0	97.1*	1.4
O=C(NNC(=O)c1cc(Cl)ccc1O)c1cccc(S(=O)(=O)N2CCOCC2)c1	-3.7	20.0	0.1	3.3	-0.5	nt	nt
O=C(O)c1ccc(N/N=C/c2ccc(-c3cc(Cl)ccc3Cl)o2)cc1	15.2	-22.9	-7.6	5.5	7.2	nt	nt
CSc1nnc2c3ccccc3n(CCc3ccccc3)c2n1	52.6	81.6*	7.4	5.1	0.8	90.4*	42.2*
CN(Cc1ccco1)C(=O)CSc1nc(C2CC2)n(-c2ccccc2)n1	nt	-6.4	nt	-2.1	nt	nt	nt
Cc1ccc(Sc2ccc(NC(=O)CCl)cc2)c(C)c1	40.0	65.7*	3.2	nt	-44.1	9.1	nt
CCCCN1C=CC(=C2C(=O)c3ccccc3C2=O)C=C1	68.0	83.9*	38.2	0.5	11.2	78.6*	52.7*
O=C(Cn1c(COc2ccccc2)nc2ccccc21)Nc1cc(Cl)ccc1Cl	1.7	89.2*	11.7	0.6	-4.5	71.0*	104.1*
CC1=CC(C)(C)N2C(=O)C3(C(C#N)=C(N)Oc4cc(C)oc(=O)c43)c3cc(C)cc1c32 (configuration not stated)	0.7	-3.9	-1.4	0.7	-12.3	nt	nt
COc1ccc(-c2ccc3c(c2)S(=O)(=O)c2cccc(C(=O)NC4CC4)c2C3=O)cc1OC	-9.8	72.3*	-3.9	0.6	nt	51.6*	46.0*
Cc1ccccc1C(=O)N1CCN(c2ccc(NC(=O)c3cccc(OC(C)C)c3)cc2)CC1	-5.9	53.1*	10.5	0.9	-1.3	44.8*	55.5*
COc1cc(CN2C[C@@H](CO)O[C@@H](n3cnc4c(NCCN(C)C)ncnc43)C2)cc(OC)c1OC	nt	nt	nt	-0.5	nt	nt	nt
COC(=O)c1cc(=O)n(Cc2cccs2)c(=Nc2ccccc2)s1	?	43.5	-1.0	0.6	-1.6	nt	nt
O=C(CCCc1ccccc1)Nc1ccc(Br)cc1F	19.6	-2.8	-6.8	5.1	-8.4	nt	nt
Cc1ccc2[nH]cc(/C=C/c3cc[n+](C)cc3)c2c1	-9.5	71.6*	120.8*	1.4	3.2	61.4*	56.9*
O=c1[nH]c2cc3c(cc2cc1C(c1nnnn1Cc1ccccc1)N1CCCCCC1)OCCO3 (configuration not stated)	9.0	0.4	-8.2	2.9	1.5	nt	nt
N#Cc1c(NC(=O)CSc2ncc(-c3ccccc3)n2CC2CCCO2)sc2c1CCCC2 (configuration not stated)	nt	76.1*	6.8	6.8	9.5	41.7*	67.2*
Cc1csc(SCC(=O)Nc2sc3c(c2C#N)CCC3)n1	nt	-20.7	-0.7	2.7	14.3	nt	nt
SMILES	CSC inhib	Mdm2-MdmX inh	Beta cell apopt	MPTP inh	Calb FLC	Mdm2 MdmX conf	Full FLuc ctr
CC(C)(C)OC(=O)N[C@@H](Cc1ccccc1)c1nnc(S(=O)(=O)Cc2ccccc2)o1	131.5*	100.3*	48.9	nt	nt	70.2*	0.3
CC(OC(=O)CCCNC(=O)c1ccc(Cl)cc1)C(=O)N(C)Cc1ccccc1 (configuration not stated)	7.8	19.4	-5.0	1.4	-3.1	nt	nt
c1ccc(-c2oc3ncnc(NCCCN4CCOCC4)c3c2-c2ccccc2)cc1	24.9	16.3	-5.1	-0.7	-4.4	nt	nt
COc1ccc2nc(N=Nc3ccc(O)c4ccccc34)sc2c1	91.9*	65.5*	?	5.8	-5.4	77.5*	35.3
CC(C)Oc1ccc(S(=O)(=O)N2CCOCC2)cc1NC(=O)C(C)Oc1ccc(F)cc1 (configuration not stated)	0.5	11.9	0.1	-1.3	-5.3	nt	nt
COc1cc2cc(CN(CCc3ccccc3C)C(=S)NCCCN(C)C)c(=O)[nH]c2cc1OC	2.5	54.9*	1.3	-1.7	-5.6	22.4	nt
CCn1c(SCC(=O)Nc2ccc(C(C)=O)cc2)nc2c([nH]c3ccccc32)c1=O	12.2	62.2*	26.2	-1.0	nt	35.7	nt
COc1ccc2cc3cc(C(=O)NCc4cccnc4)oc3nc2c1	43.1	1.0	8.2	-1.4	2.1	nt	nt
CC(C)c1cccc(C(C)C)c1NC(=O)c1ccc(OCC(=O)NCc2ccccc2)cc1	-6.7	75.5*	-4.1	nt	-3.4	59.9*	56.5*
COC(=O)[C@@]1(Sc2ccc(C)cc2)CC(=O)N(C(=O)/C=C/c2ccccc2)[C@@H]1c1ccccc1	nt	nt	nt	0.1	nt	nt	nt
Nc1ncnc2oc(-c3ccco3)c(-c3ccco3)c12	nt	52.4*	nt	2.9	15.6	22.6	nt
CN(C(=O)c1ccc(S(=O)(=O)c2cccc(Cl)c2)c([N+](=O)[O-])c1)C1CCCCC1	47.2	72.5*	-9.2	48.2	-2.4	60.0*	28.9
CCOC(=O)c1sc(Nc2nc(C)cc(C)n2)nc1C	49.7	56.6*	32.9	2.0	0.0	60.3*	57.2*
COc1ccc2c(c1[N+](=O)[O-])CCC/C2=N/OC(=O)c1cccc2ccccc12	2.2	51.9*	-14.4	-0.8	4.5	3.2	nt
COc1ccc(-c2ccnc(-c3ccc(O)cc3)n2)cc1	-7.1	51.7*	-0.1	0.5	-0.5	39.6	83.9*
Cc1ccc(Cn2c(CCNc3nc(-c4ccc(Cl)c([N+](=O)[O-])c4)cs3)nc3cc(Cl)c(Cl)cc32)cc1	54.3	92.9*	2.8	1.5	1.5	-3.6	nt
C=CC1=CCN(S(=O)(=O)C(C)(C)C)[C@H]1CCO	nt	nt	nt	-2.1	nt	nt	nt
